Test results as given in PubChem BioAssay AID504861 (Broad Institute, 2011).
Among all 1,200 compounds or so, about 290 (24%) were called active. Inconclusive results (about 3%) are left out. These entries were drawn from the full list. Entries with a potency or affinity are not part of this list. A number with no mark means an inactive call.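 How the source made its calls: active means compounds lowering cell viability signal with fitted half-maximal concentration at most ten times their highest tested concentration; inconclusive means flat fit with 30 to 70% signal loss, or poor fit; inactive means the rest.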

test: cytotoxicity in HEK293T cells – cell-based, CellTiter-Glo luminescence, cherry-picks, cytotoxicity control for LMP1 NF-kB inhibitor project, dose response (AID 504861); details: HEK293T viability, CellTiter-Glo ATP luminescence, 48 h; series mostly up to 26 µM; activity change, negative = cytotoxicity: at the top concentration

SMILES | activity change, negative = cytotoxicity [%]
CCC(C)n1ncn(-c2ccc(N3CCN(c4ccc(OCC5COC(Cn6cncn6)(c6ccc(Cl)cc6Cl)O5)cc4)CC3)cc2)c1=O (stereo not drawn) | 5.74
CC(=C/c1ccccc1)/C=N/n1c(-c2ccncc2)n[nH]c1=S | 2.82
CCCc1c(C(=O)N/N=C(\C)c2ccccn2)nnn1-c1nonc1N | -2.76
N/C(=N\OC(=O)c1cccc(Br)c1)c1ccccn1 | 1.86
Cc1ccnc(NC(=O)c2cccc(NC(=O)c3ccc(Cl)c(Cl)c3)c2)c1 | 1.38
O=C(O)c1ccc(C=NN=C2c3ccccc3-c3ccccc32)cc1 | -3.57
Cc1ccc(CCNC(=O)CCc2nc3ccccc3[nH]2)cc1 | 11.4
CCn1c2ccccc2c2cc(/C=N/n3c(-c4cc(C)[nH]n4)n[nH]c3=S)ccc21 | 28
O=C(O)c1cn2c3c(ccc(Cl)c3c1=O)OCC2 | -3.22
S=c1[nH]nc(C2CCCCC2)n1/N=C/c1ccncc1 | -1.04
CCN(CC)S(=O)(=O)c1ccc(N/N=C/c2ccc(O)cc2O)nc1 | 6.74
CCN(CC)S(=O)(=O)c1ccc(N=NC2=C(O)CCCC2=O)cc1 | -0.271
COC(=O)C1=NNC(C(=O)OC)C1c1ccccc1 (stereo not drawn) | 13.5
COCCCNCC1C(Oc2ccc(Cl)cc2)C(=O)N1c1ccccc1C (stereo not drawn) | -10
COc1ccc(C(=O)Nc2cc(C)c(NC(=O)c3ccccc3OC)cn2)cc1 | -4.03
COc1ccccc1-n1cc([C@@H]2C[C@H]3CN(c4ccccc4)C(=O)[C@]34CCCN24)cn1 | -10.5
COc1ccc2cc(C(N)=O)/c(=N\NC(=O)c3ccccc3)oc2c1 | 8.96
CCOC(=O)CNC(=O)CSc1nnc(NC(=O)c2ccc(C)cc2)s1 | 11.2
Nc1cc(=O)[nH]c(SCCSc2cc(Cl)ccc2Cl)n1 | 8.12
O=C(Nc1ccc(N2CCOCC2)cc1)c1cn2ccccc2n1 | -4.89
COc1cc(/C=C(\C#N)c2ccccn2)ccc1OCc1ccccc1Cl | 3.91
CN(C)CCN(Cc1ccc(Cl)cc1)c1ccccn1 | 9

SMILES | activity change, negative = cytotoxicity [%]
CCn1c2ccccc2c2cc(/C=N/n3c(C)nnc3C)ccc21 | -0.28
Cn1cccc1C(=O)OCC(=O)Nc1ccc2c(c1)OCO2 | 10.4
Cc1ccc2oc(C(=O)Nc3ccc(S(=O)(=O)Nc4onc(C)c4C)cc3)c(C)c2c1 | -4.22
O=C(CN1C(=O)c2ccccc2S1(=O)=O)c1ccc(F)c(F)c1 | 6.66
CC(=O)c1sc(NC(=O)C2COc3ccccc3O2)nc1C (stereo not drawn) | 1.27
Cc1ccccc1NC(=O)CN1C(=O)S/C(=C\c2cccn2-c2cccc(C(=O)O)c2)C1=O | 18.8
O=C(O)/C=C/c1ccc2ccccc2n1 | 5.78
CCOC(=O)Nc1ccc2c(c1)N(C(=O)CN(C)C)c1ccccc1CC2 | 8.4
CCOCCCNC(=O)CN1C(=O)/C(=C\c2ccc(C)cc2)Sc2ccccc21 | 1.27
CCN(c1ccccc1)S(=O)(=O)c1ccc(Cl)c(NC(=O)Nc2ccc(Cl)cc2C#N)c1 | 0.681
COc1ccc(-c2csc3ncnc(NCCO)c23)cc1 | -5.42
COC(=O)c1cc2n(n1)CCN(Cc1ccccc1Cl)C2=O | 20.5
CC1CN(c2cc(=O)n(-c3ccccc3)c(=O)[nH]2)CC(C)O1 (stereo not drawn) | 5.49
CCc1cc2c(Sc3nc4ccccc4s3)ncnc2s1 | 3.61
Cc1nn(-c2ccccc2)c(Cl)c1C(=O)N1CCN(c2ncnc3c2cnn3-c2ccccc2)CC1 | -6.98
CC1(C)Cc2c(ccc3ccccc23)/C(=C/C(=O)N2CCCCC2)N1 | -4.53
COc1ccc(NC(=O)NCCN2CCc3ccccc3C2)cc1 | 12.1
COc1ccc2cc(-c3cc(C(=O)O)c4ccccc4n3)ccc2c1 | -2.9
Cc1cc2cc(CN(Cc3ccco3)S(=O)(=O)c3c(C)ccc4nsnc34)c(=O)[nH]c2cc1C | 5.72
CCCN(CC)c1ncnc2[nH]ncc12 | 6.36
COc1ccc(/C=N/Nc2cc(OC)ncn2)cc1 | -6.09
CN(C)c1ccc(C=Cc2ccnc3c(O)cccc23)cc1 | 7.55

SMILES | activity change, negative = cytotoxicity [%]
COc1ccc(CC(C)NCC(O)c2ccc(O)c(NC=O)c2)cc1 (stereo not drawn) | 9.09
COc1ccc(-n2c(SCC(=O)Nc3ccc4c(c3)OCO4)nc3c(c2=O)SCC3)cc1 | 14.8
CCOCCCn1cnc2c3cc(F)ccc3n(C)c2c1=O | 4.26
CC(C)(C)n1nc(-c2ccc(Cl)cc2)c2c(N)ncnc21 | 5.92
CCc1ccc(/C=C2\SC(=S)N(CCCC(=O)NC3=NCCS3)C2=O)cc1 | 4.7
CCOc1cc(/C=C2/C(=N)N3N=C(CC)SC3=NC2=O)ccc1OC(=O)c1ccco1 | 1.86
COc1ccc(-c2cc(C(=O)N3CCCC3)no2)cc1 | -9.67
O=Cc1ccc(-c2cccs2)s1 | 2.5
COC(=O)c1ccc(CSc2nc3c(c(=O)n2-c2ccc(C)cc2)SCC3)o1 | 0.495
Cc1ccc(-n2cc(C(=O)c3ccccc3O)cn2)cc1 | 1.39
COc1ccc(C(=O)N=c2nc3ccccn3s2)cc1 | 0.856
CC(=O)c1cc(C(=O)Nc2ccc(C(=O)O)cc2)oc1C | 6.62
COc1ccc(NC(=O)/C(C#N)=C/c2cc(C)n(-c3ccc(N4CCOCC4)c([N+](=O)[O-])c3)c2C)cc1 | 12.6
CCOC(=O)c1c(CSc2nc(C)cc(C)c2C#N)n(C)c2cc(Br)c(OC(C)=O)cc12 | 7.63
Cc1nc(SCC(=O)c2cccc([N+](=O)[O-])c2)n[nH]1 | 6.82
CCOc1ccc(Nc2ncnc3ccc([N+](=O)[O-])cc23)cc1 | 0.16
CC(NC(=O)CNC(=O)OCc1ccccc1)C(=O)N1CC(O)CC1C(=O)OCc1ccccc1 (stereo not drawn) | 3.26
CC(C)(C)OC(=O)N1Cc2ccccc2C[C@H]1C(=O)NCC(=O)Nc1ccc2c(c1)OCCO2 | 1.18
COc1ccc(-n2cnc3c(cnn3CCC#N)c2=N)cc1 | 1.49
Cc1ccn2c(c1)nc(=S)n2C(=O)c1ccccc1 | 4.84
COc1ccc(NC(=O)c2cc3c(CO)cnc(C)c3oc2=Nc2cccc(F)c2)c(OC)c1 | 5.36
N#Cc1c(Nc2ccccc2)sc(C(=O)c2ccc(F)cc2)c1N | -4.44

SMILES | activity change, negative = cytotoxicity [%]
C=CCn1c(SCc2csc(C)n2)nc2sc3c(c2c1=O)CCCC3 | 0.035
CCn1c2ccccc2c2cc(/C=N/n3cn[nH]c3=S)ccc21 | -7.9
O=C1CC(c2cccs2)Cc2nc(NC(=O)C3CC3)ncc21 (stereo not drawn) | 5.6
CC(=O)O[C@]1(C(C)=O)CC[C@H]2[C@@H]3C=C(C)C4=CC(=O)CC[C@@H]4[C@H]3CC[C@@]21C | 3.47
Cc1ccc(-c2cc(C(=O)N/N=C/C=C/c3ccco3)c3ccccc3n2)cc1C | 6.86
Cc1ccc(C(=O)NCC(=O)N(C)Cc2cccc(F)c2)s1 | 9.7
Cn1cccc1/C=N/n1c(-c2ccc(Cl)cc2Cl)n[nH]c1=S | 20.7
O=C(Nc1cccc(C(=O)O)c1)Nc1ccccc1Cl | -4.79
CCn1nnc2cc(C(=O)NCCc3ccccc3F)ccc21 | 4.03
O=C(NCCc1cn2ccccc2n1)C1CCCCC1 | 2.71
Cc1ccc(C)c(Cn2c(O)c(N=NC(=S)Nc3ccccc3F)c3ccccc32)c1 | 4.62
N#CC1=C(N)C(C#N)(C#N)C(c2cccnc2)C2CC(c3ccccc3)CC=C12 (stereo not drawn) | -9.23
Cc1nc(C)n(C(C)CNC(=O)c2ccco2)n1 (stereo not drawn) | 20.6
O=C(O)c1ccccc1Nc1cccc(OCc2ccc3ccccc3n2)c1 | 2.93
CCCC(=O)NCCCc1nc2ccccc2n1C | 4.83
O=C(O)c1cc(=O)c2c(OCC(O)COc3cccc4oc(C(=O)O)cc(=O)c34)cccc2o1 | 2.34
COc1ccc(-n2c(C)c([N+](=O)[O-])c3ccc(O)c(CN(C)C)c32)cc1 | -4.24
COc1ccc(Cl)cc1NC(=O)CN(C)S(=O)(=O)c1cccs1 | 0.878
OCCN(CCO)CC(O)COCCC12CC3CC(CC(C3)C1)C2 (stereo not drawn) | 6.07
O=C(Nc1ccc2c(c1)nc1n2CCSC1)c1ccco1 | 1.58
Cc1ccc(/C=C/c2nc3ccccc3c(=O)[nH]2)cc1 | 11.4
CCn1c(/C=C/c2ccc([N+](=O)[O-])o2)nc2ccccc2c1=O | -4.54

SMILES | activity change, negative = cytotoxicity [%]
COc1ccccc1-c1ccccc1C1=CC(=O)CC(C)(C)C1=O | -7.07
COc1ccc(/C=C2\N=C(C)OC2=O)cc1[N+](=O)[O-] | 17
Brc1cccc(-c2cnco2)c1 | 4.42
O=c1[nH]c(=O)n([C@H]2C[C@H](O)[C@@H](CO)O2)cc1C(F)(F)F | -5.32
O=c1c2c(nc3c(-c4cccc(Br)c4)c[nH]n13)CCCC2 | 5.69
CC(C)C(=O)Nc1ccc(C(=O)N/N=C/c2cc(Br)cc(Br)c2O)cc1 | 4.48
Clc1ccc(-c2cn3nc4c(nc3n2)CCCC4)cc1 | 10.1
COc1ccc(NC(=O)C2CCCN(S(=O)(=O)c3cccc4nonc34)C2)c(OC)c1 (stereo not drawn) | 2
CC(=O)Nc1ccc(C=NNc2nnc(NN=Cc3ccc(NC(C)=O)cc3)c3ccccc23)cc1 | 6.7
COc1ccc(N2C(=O)CC(Sc3nnc(-c4ccccc4)o3)C2=O)cc1 (stereo not drawn) | 4.02
Cc1cccc(NC(=O)Nc2c(C)n(C)n(-c3ccccc3)c2=O)c1C | 43.7
Cc1c(C=O)c2ccccn2c1C(=O)c1ccccc1Cl | 5.73
COC(=O)c1ccc2nc(-c3ccc4c(c3)OCO4)cn2c1 | 7.59
Clc1ccc2nc(-c3ccc4c(c3)OCO4)cn2c1 | -2.92
Cc1c(/C(O)=C2/C(=O)C(=O)N(CCN3CCOCC3)C2c2ccccn2)cnn1-c1ccccc1 (stereo not drawn) | -7.18
CCc1cc(=O)oc2c(CNCc3c(F)cccc3Cl)c(O)ccc12 | 2.48
CS(=O)(=O)c1ccc(Sc2nc3ccccc3s2)c([N+](=O)[O-])c1 | -4.39
COc1ccccc1C(=O)NC(=O)CSc1nnc(N)s1 | -1.07
COc1ccc(-c2nc(CS(=O)CC(=O)NCc3ccc(Cl)cc3)c(C)o2)cc1 (stereo not drawn) | 6.15
COc1ccc(S(=O)(=O)NCCc2csc(-c3cccnc3)n2)cc1 | 1.59
